# Screening results (PubChem BioAssay)
# HT1080-NT tox = kills 2HG-producing HT-1080-NT fibrosarcoma cells | 360,000 compounds, 1.6% hits | Potency, µM (doses to about 46.1 µM), for inactives: at the highest dose activity, negative = less viability, usual class: cytotoxic | HT-1080-NT fibrosarcoma viability, CellTiter-Glo ATP luminescence, 48 h;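 also: NT is the 2HG producing partner of a matched IDH1 knockdown line; potency is read from the fitted curve at half-maximal effect; 0% = DMSO-treated cells and -100% = media-only wells without cells; nearly all actives have a fitted effect of over 55% in size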
#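 Toxicity toward the 2HG-producing NT line was scored as %Activity, normalised to DMSO and no-cell wells, from CellTiter-Glo luminescence after 48 hours' treatment.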
# TGFb SMAD3 inh = TGF-b pathway inhibition; Potency, µM (doses to about 46.1 µM), for the others: at the top dose activity, negative = inhibition, usual class: inhibitors; HepG2 CAGA-GFP TGF-b/SMAD3 reporter, GFP fluorescence, 18 h; TGF-beta stimulated, 500 pg/mL final; 410,000 compounds, 1.2% hits; AID 588855; also: potency is read from the fitted curve at half-maximal effect; % is scaled to controls: 0 for no effect and ±100 for the full control effect; nearly all actives have a fitted effect of over 65% in size
#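 Smad-responsive CAGA-GFP expression was quantified in HEPG2 cells exposed to compounds and 500 pg/mL final TGF-beta for 18 h at 37 degrees C; unstimulated wells defined full inhibition.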
# HepG2 tox = counter-screen for TGF-b inhibitors: cytotoxicity in HepG2 cells; HepG2 CAGA-GFP viability, ATP luminescence, 18 h; Potency, µM (highest dose often 46.1 µM), inactives show at the top dose activity change, negative = cytotoxicity, most hits filed as cytotoxic; 410,000 compounds, 0.76% hits; AID 588856; also: potency is read from the fitted curve at half-maximal effect
#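 CellTiter-Glo luminescence gave cytotoxicity after 18 hours at 37 degrees C. The cells were HepG2 CAGA-GFP in 1% FBS DMEM, stimulated with 500 pg/mL TGF-beta after compound addition. %Activity was normalised to no-cell wells (complete cell-killing) and DMSO (no toxicity), and curves were fitted and classified.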
# IL-1B inflam inh = blocks inflammasome-driven IL-1 beta release; THP-1 LPS/ATP IL-1B secretion, AlphaLISA, 16 h; active compounds read low; activity change, % at 57.5 µM; 360,000 compounds, 4.7% hits; AID 743279; in the data active = activity change below about -50%; inconclusive = mostly about -30% to -49%; also: % is scaled to controls: 0 for no effect and ±100 for the full control effect
#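 Secreted IL-1B measured by AlphaLISA bead assay after 16 h compound exposure of THP-1 cells; compounds (final up to 57.5 uM) added 1 h before LPS (250 ng/mL) and ATP (1.25 mM) stimulation; lower signal means less secretion.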
# Giardia killer = Giardia lamblia killing | Giardia lamblia trophozoite viability | activity change, % at 7.66 µM, hits read low | 340,000 compounds, 0.15% hits; in the data active = activity change below about -80%; inconclusive = between about -30% and that limit;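 also: parasites exposed to compound for two days anaerobically before the ATP read; % is scaled to controls: 0 for no effect and ±100 for the full control effect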
#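 Giardia lamblia trophozoites (100 cells/well) were incubated with compounds for 48 h at 37 deg C under anaerobic conditions. Viability was read as ATP content by one-step luminescence after 15-30 min at room temperature.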
# HT1080 IDH1KD tx = kills HT-1080 cells with IDH1 knockdown. 360,000 compounds, 2% hits. AID 686971. Potency, µM (titrated, usually from 46.1 µM), for inactives: top-dose activity, negative = toxicity, actives largely listed as cytotoxic. HT-1080 IDH1 knockdown viability, ATP luminescence, 48 h;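 also: potency is read from the fitted curve at half-maximal effect; 0% = DMSO wells and -100% = cell-free medium wells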
#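 In this qHTS, HT-1080 cells depleted of IDH1 are exposed for 48 h at 37 °C to compound titrations. Toxicity is scored from CellTiter-Glo luminescence, with DMSO as full viability and medium alone as none.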
# * marks the source's active call; other numbers are inactive results; ? = inconclusive; nt = not tested or not shown; [ ] = remark or other dose. Most compounds without a hit are left out; they make up all but 6.5% or so of the library. Unless noted, calls follow the shape of the dose curve; as a rule, active = well fitted curve in the direction sought with a large enough effect; inconclusive = small, poorly fitted or top-dose-only effect, or another doubt; inactive = no such curve, though single readings can be large; an effect the other way counts as inactive or inconclusive.
SMILES,HT1080-NT tox,TGFb SMAD3 inh,HepG2 tox,IL-1B inflam inh,Giardia killer,HT1080 IDH1KD tx
COC(CNC(=O)c1ccc(N2CCC3(CC2)OCCO3)c([N+](=O)[O-])c1)OC,2.1%,-2.1%,5.3%,1.4,5.6,13.5%
O=C(COC(=O)c1ccccc1O)NC12CC3CC(CC(C3)C1)C2,1.0%,4.6%,-6.1%,1.1,-20.5,-3.1%
COc1ccc(/C=C/C(=O)NCc2ccccn2)cc1OC,1.7%,5.3%,0.5%,-72.8*,-14.7,-0.9%
COCCCN1CCN(C2Cc3ccccc3Sc3ccc(Cl)cc32)CC1 (stereo not given),-2.0%,?,-54.7%,-11.9,8.5,-10.6%
CCCN(CCC)CCNC(=O)c1cc2c(=O)n(C)c3ccccc3c2n1C,-13.0%,2.3%,-31.8%,-63.4*,46.4,-15.0%
O=c1cc(C(F)(F)F)[nH]c2c(C(F)(F)F)cccc12,?,?,-34.9%,4.8,-21.7,?
Cc1ccnn1-c1ccc(C(=O)N2CCCN(S(=O)(=O)c3ccc(F)cc3)CC2)cc1,-0.8%,-10.1%,-13.3%,-0.6,18.7,-3.9%
COc1ccc(Nc2cc(C)c3ccccc3n2)cc1,-15.8%,?,-31.0%,-96.6*,-8.5,-9.0%
O=C1c2ccccc2C(=O)N1CCc1nc2ccccc2c(=O)n1-c1ccccn1,5.8%,-3.8%,-0.6%,-2.0,10.5,2.8%
N/C(Cc1ccc([N+](=O)[O-])cc1)=N\OC(=O)Cc1ccc(Cl)cc1,13.3%,22.2%,-4.1%,-56.5*,-4.3,15.3%
COC(=O)c1cc(Br)ccc1-c1ccc(/C=N/n2nnnc2N)o1,8.5%,-2.5%,-18.8%,0.9,-10.4,?
Cc1cc(OCc2nc(N)nc(N)c2-c2ccc(Cl)c(Cl)c2)ccc1[N+](=O)[O-],?,?,-37.4%,-52.6*,3.5,0.82µM*
O=[N+]([O-])c1cc(S(=O)(=O)C(F)(F)F)ccc1Sc1nc2ccccc2s1,23.1µM*,?,17.8µM*,-121.1*,-6.1,?
COc1cc(C2C3=C(Nc4ncnn42)c2ccccc2CC3)cc(OC)c1OC (stereo not given),0.731µM*,-33.1%,-9.1%,86.2,0.3,0.731µM*
COc1cc(/C=C/C(=O)OCC(=O)N2CC3(C)CC2CC(C)(C)C3)ccc1O (stereo not given),-20.3%,0.8%,-17.6%,-11.0,10.0,-27.0%
Fc1ccc(OCCCCCCN2CCCC2)cc1,6.6%,?,-32.9%,18.9,3.6,-4.4%
CCN(CCS(=O)(=O)c1ccc(Cl)cc1)Cc1nc2ccccc2c(=O)[nH]1,1.5%,-6.0%,-0.5%,3.9,14.2,-1.4%
CCN1C(=O)C(O)(c2c[nH]c3ccccc23)c2cc(Br)ccc21 (stereo not given),nt,-7.7%,-27.5%,nt,nt,nt
O=C(O)c1cccc(Cn2c(Cl)c(/C=N/NC(=O)c3ccccc3Cl)sc2=O)c1,8.6%,-15.2%,15.8%,7.2,3.9,0.4%
O=C1/C(=C/c2cccc(F)c2)Oc2cc(O)ccc21,-18.3%,?,-23.3%,-79.2*,17.6,-13.5%
COCC(C)NC(=O)c1ccc(N(C)C)cc1 (stereo not given),21.7%,20.2%,-3.5%,-17.6,-3.2,11.0%
CCC(C)(C)NC(=O)c1ccc2c(c1)N(CC(=O)N1CCCC1)C(=O)C(C)(C)O2,-1.6%,-8.1%,2.8%,0.2,12.5,6.7%
Cc1ccc(NC(=O)CCN2CCC(Cc3ccccc3)CC2)cc1,?,-14.3%,-39.3%,-82.4*,1.9,?
COc1ccc(C=CC(=O)C=CC=Cc2ccccc2)cc1,3.0%,-15.8%,-19.3%,-51.7*,-7.1,?
COc1cc2c(cc1NC(=S)Nc1cccc(C)c1)oc1ccccc12,10µM*,-1.2%,-24.6%,-2.8,34.9,?
SMILES,HT1080-NT tox,TGFb SMAD3 inh,HepG2 tox,IL-1B inflam inh,Giardia killer,HT1080 IDH1KD tx
CN1CCc2c(sc(NC(=O)c3ccco3)c2C(N)=O)C1,11.2%,-6.2%,-21.4%,0.0,-4.8,8.9%
COc1ccccc1OCCNC(=O)CC(NC(C)=O)c1ccccc1 (stereo not given),11.2%,-1.7%,0.2%,-2.6,-16.7,9.9%
CN(C)CCCN(C(=O)c1cc(-c2cccs2)nc2ccccc12)c1nc2ccc(F)cc2s1,8.2µM*,?,-112.7%,-59.2*,-22.5,20.6µM*
O=C(Nc1ccc(SC(F)F)cc1)C1=COCCO1,-6.7%,2.3%,-10.7%,-6.2,-14.2,-1.1%
COc1ccc(C)cc1Nc1c2c(nc3ccccc13)CCC2,?,7.94µM*,-16.6%,-82.5*,26.3,1.16µM*
CCOC(=O)c1[nH]c(C)c(C(=O)Nc2ccc(C)c(Cl)c2)c1C,0.2%[9.24 µM],4.7%,-31.5%,0.0,3.4,12.6µM*
CCN(C(=O)CCc1nc(-c2ccc(C)cc2)no1)c1cccc(Cl)c1,nt,12.6µM*,-2.4%,nt,nt,nt
COCc1cc(=O)[nH]c(Nc2nc(C)c3ccccc3n2)n1,?,0.6%,-0.5%,-64.9*,?,?
CCCCCc1cc(=O)oc2c(C(CCN3CCCC(C)C3)c3cc(OC)c(OC)c(OC)c3)c(OC)cc(OC)c12 (stereo not given),?,?,15.8µM*,-59.9*,12.9,?
Cc1ccc(S(=O)(=O)N2CCc3ccccc3C2)cc1,-1.2%,?,-8.6%,7.5,-14.3,-0.6%
CCc1nnc(NC(=O)CN2CCN(c3ccccc3OC)CC2)s1,0.3%,-16.7%,-3.9%,5.0,11.4,16.3%
COc1ccc(-c2oc(=O)c3cc(OC)c(OC)cc3c2-c2cc(F)cc(OC)c2)cc1,-6.4%,15.0%,-11.7%,0.8,-1.2,4.9%
Cc1cc(C2(c3ccc(O)c(C)c3)C(=O)Nc3ccccc32)ccc1O,18.4µM*,-20.6%,-111.4%,?,-8.6,-11.9%[9.24 µM]
OCCN1CCN(c2ncnc3c2sc2nc(N4CCOCC4)c4c(c23)CCC4)CC1,?,-17.0%,-60.9%,-76.8*,-10.3,9.2%[9.24 µM]
COc1cccc(C(=O)/C=C/c2ccc(OCC#N)c(OC)c2)c1,?,?,-41.6%,-101.9*,8.6,?
Fc1ccc(Nc2nc3nonc3nc2Nc2cccc(C(F)(F)F)c2)cc1,nt,0.708µM*,-109.1%,nt,nt,nt
